Reference: ChEMBL document CHEMBL4513216, “Probing the Open Global Health Chemical Diversity Library for Multistage-Active Starting Points for Next-Generation Antimalarials” (ACS Infect Dis, 2020)
Screen size: about 68,000 compounds; about 2,700 (4%) showed an effect of 50% or more. Only a selection was taken, and strong results are over-represented in it overall.

Each compound was assayed on Plasmodium berghei (assay: Screen against P. berghei liver stage (PbLuc), transformed with Luciferase, at 2uM). Conditions: tested at 2 uM.
Format: functional, HepG2

| SMILES | INHIBITION [%] |
| --- | --- |
| Cc1cc(CN2CCc3nn(C)c(=O)cc3C2)on1 | -2.31 |
| CN1C[C@H](O)C[C@H]1c1nc(-c2ccc3c(c2)OCO3)no1 | 45.22 |
| CC(C)C(=O)N1Cc2ccccc2CC2(CCCCN2C)C1 (configuration not stated) | 6.2 |
| CCN1CC2(CC1=O)CN(C(C)=O)CCN(C(=O)NC)C2 (configuration not stated) | -17.59 |
| O=C1[C@H]2CN(Cc3ccc(F)cc3)C[C@H]2CN1c1cncnc1 | -20.89 |
| COCCN1CC[C@H]2CN(c3cc(OC)ncn3)C[C@@H]2C1=O | -25.53 |
| CC(C)(C)OC(=O)N1CC(CC(=O)NCc2ccsc2)C1 | 2.9 |
| O=C(c1ccccc1)N1C[C@H]2CC[C@@H](C1)N(S(=O)(=O)c1cccnc1)C2 | -23.58 |
| O=C(NCCc1nnc2n1CCC2)NCC1(c2ccccc2)CC1 | -1.32 |
| CCN(CC)Cc1cc(C(=O)N2CCCC(O)(CO)C2)c(C)o1 (configuration not stated) | 35.42 |
| CSCCNC(=O)C1CCC(=O)N(C2CCCC2)C1 (configuration not stated) | 21.24 |
| Cc1nn(C)c(N(C)C)c1CNCc1ccccc1Cn1cccn1 | -40.27 |
| Cc1cnc(CN(C)C2CCN(CC(=O)Nc3nccs3)C2)o1 (configuration not stated) | 23.24 |
| COc1ccc2c(c1)CC(NCCCn1cc(C)cn1)CC2 (configuration not stated) | -0.75 |
| CCOc1cccc2c1OCC(C(=O)NS(=O)(=O)c1ccc(Br)s1)=C2 | -20.93 |
| O=C(NC1CCN(C2CC2)CC1)c1cc(Cl)ccc1-n1cnnn1 | 19.04 |
| O=C(c1cnc(-c2cccnc2)nc1)N1CCC(c2ccncc2)CC1 | -70.5 |
| COc1ccc(C[C@H]2CN(C3CCOCC3)CC[C@H]2OCC2CC2)cc1 | 68.29 |
| CCN1CCc2c(cccc2NC(=O)CN(C)C2CCSC2)C1 (configuration not stated) | 49.21 |
| Cc1csc(CNc2cnn(CC(C)C)c2)n1 | 3.58 |
| CC[C@@H]1N(Cc2ccc(OC)cc2)CCC[C@]12CCC(=O)N2CCOC | 25.75 |
| Cc1oc(NC(=O)C(C)N2CCN(C(=O)C3CC3)CC2)c(C#N)c1C (configuration not stated) | 30.59 |

| SMILES | INHIBITION [%] |
| --- | --- |
| COc1ccc(S(=O)(=O)NC(=O)COC2CCCC2)cc1 | -43.47 |
| Cn1c(N2CC[C@H](O)C2)nc2cc(C(N)=O)ccc21 | 26.7 |
| CCn1nc2c(cc1=O)CN(Cc1cc(C)on1)CC2 | 73.01 |
| Cc1ccc(-c2ncc(C(=O)N3CCCN4CCC[C@H]4C3)c(O)n2)cc1 | 32.26 |
| CCOC(=O)N1CCC(C(=O)Nc2nnc(C(F)(F)F)[nH]2)CC1 | -22.24 |
| CC(C)[C@@H]1CN(C(=O)CN(C)Cc2ccc(F)cc2)C[C@H]1C(=O)O | 72.49 |
| Cc1nc(C(=O)N(C)C2CC(=O)N(Cc3ccccc3)C2=O)cs1 (configuration not stated) | 50.42 |
| CNC(=O)COc1cccc(CNC(=O)c2c(C)noc2C)c1 | 24.36 |
| COCCn1cc2c(n1)C(CNC(=O)c1cc(C)[nH]c1C)OCC2 (configuration not stated) | 60.14 |
| c1cncc(-c2nccc(CN3CCC(N4CCCCC4)CC3)n2)c1 | 25.72 |
| CC(C)(C)c1nnc(CN2CCCC(c3cc(C(N)=O)[nH]n3)C2)o1 (configuration not stated) | -47.97 |
| Cc1nc(C)n(CC2CCCCN2CCCS(C)(=O)=O)n1 (configuration not stated) | -12.84 |
| CCc1c(C)nc2cc(C3CCN(Cc4ccc(F)cc4)C3)nn2c1O (configuration not stated) | 40.31 |
| Nc1nccnc1C1CN(C(=O)c2ccc3c(c2)OCO3)CCO1 (configuration not stated) | 50.32 |
| Cc1ccc(C(=O)NC2CCCN(C)C2)c(=O)[nH]1 (configuration not stated) | 52.84 |
| Cc1noc(C(C)C)c1C(=O)NCCN1CCOCC1 | 32.63 |
| COc1cc(C2(C(=O)NCCn3ccnc3)CCCC2)ccc1C | -64.32 |
| CNC(=O)Cc1ccc(NC(=O)NCC(C)c2ncc(C)s2)cc1 (configuration not stated) | 50.59 |
| Cc1nc(CN2CCOC3(CCCC3)C2)oc1C | 20.49 |
| COc1cccn(CC(=O)N(C)Cc2ccoc2)c1=O | -33.11 |
| Cn1c(-c2ccccc2Cl)nc2cc(C(=O)NCCOCCO)cnc21 | 2.7 |
| CC(C(=O)N1CCN(c2ccccc2)CC1)n1cc(Br)cn1 (configuration not stated) | -34.08 |

| SMILES | INHIBITION [%] |
| --- | --- |
| Cc1cc(N2CCC3(CCC(=O)N(CCCO)C3)CC2)nc(N(C)C)n1 | 57.75 |
| OC(CNc1ccc(Cl)cn1)CN1CCOCC1 (configuration not stated) | 12.58 |
| CCc1[nH]c2c(CNC(=O)C3CNC(=O)C3)cc(C)cc2c1C (configuration not stated) | 53.05 |
| Cn1c(CC2CCS(=O)(=O)C2)nnc1SCCOc1ccccc1F (configuration not stated) | 7.08 |
| CC(CNC(=O)c1ccncc1F)Oc1ccc(F)cc1 (configuration not stated) | 23.79 |
| CCN(Cc1cnn(CC)c1)C(=O)CN1C(=O)CCc2ccccc21 | 21 |
| COc1cc(S(=O)(=O)N2CCc3ccccc32)cc(C(=O)O)c1OC | 12.65 |
| Cc1ccc(NC2CCN(C(=O)c3ccc(C)o3)CC2)nn1 | -47.54 |
| COc1ccc(NC(C)=O)cc1OCc1cccnc1 | 5.44 |
| c1cnc(-c2noc(C3CN(Cc4ccsc4)C3)n2)cn1 | 5.39 |
| Cc1ncc2c(n1)CN(CC(=O)Nc1cccnc1)CC2 | 51.94 |
| O=C(C1CCC1)N1CCCC(c2ccnc(Nc3cnccn3)n2)C1 (configuration not stated) | 57.82 |
| COc1ccc(-n2ccc(CNCc3cccc(OC)c3)n2)cc1 | 28.75 |
| Nc1cc(N2CCCC(COc3ccc(F)cc3)C2)ncn1 (configuration not stated) | 42.11 |
| c1nc(N2CCCC2Cn2cncn2)c2sccc2n1 (configuration not stated) | -48.41 |
| O=C1N(Cc2cccnc2)C[C@H]2CN(S(=O)(=O)c3ccccc3)CCN12 | 40.83 |
| O=C(c1cc(C2CC2)on1)N1C[C@@H]2COC[C@]2(COc2cccnc2)C1 | 22.68 |
| O=C(c1ccc(F)c(F)c1)N1CCC(Cn2cc(CO)nn2)CC1 | 20.91 |
| COCCN1CCCC(c2cncc(Oc3ccccc3OC)n2)C1 (configuration not stated) | 41.56 |
| O=C(NCC1CC1)C1CN(C(=O)c2cccs2)CC12CCOCC2 (configuration not stated) | -4.92 |
| COc1c(CNCCNC(=O)c2ccc(C)c(F)c2)c(C)nn1C | -45.21 |
| Cn1cncc1C(=O)N1C[C@@H]2CCN(c3cnccn3)C[C@@H]2C1 | 5.44 |

| SMILES | INHIBITION [%] |
| --- | --- |
| CCC(C)NC(=O)c1ccc(-c2ccco2)[nH]c1=O (configuration not stated) | 31.51 |
| O=C(N[C@@H]1CCC[C@@H](N2CCCC2)[C@@H]1O)c1cc2ccccc2[nH]1 | 14.49 |
| CC1CCN(C(=O)C(C)n2cc(Br)cn2)CC1 (configuration not stated) | 20.8 |
| COc1ccc(OCCN(C)S(=O)(=O)c2cnn(C)c2)cc1 | 83.12 |
| CCn1c(C2CCCN(Cc3ccnc4ccccc34)C2)nn(C)c1=O (configuration not stated) | 17.48 |
| c1ccc(-c2ncn(CCCN3CCOCC3)c2-c2ccncc2)cc1 | 64.9 |
| COc1ccc(CN2CCO[C@@H]3C[C@@H](C(=O)NC(C)C)C[C@H]32)cc1 | 3.72 |
| CCOCCN1CCN(CC(=O)N2CCCC2)CC1CC (configuration not stated) | -9.17 |
| O=C(CSc1nnc[nH]1)NCc1cccs1 | 59.03 |
| C1CCC(c2nnc3sc(C4CCCO4)nn23)C1 (configuration not stated) | -11.31 |
| O=C(c1ncccn1)N1CCC2(CC1)COC(COc1ccccn1)C2 (configuration not stated) | 17.35 |
| CC(=O)Nc1ccc(CNCc2ccc(CS(C)(=O)=O)cc2)cc1 | -1.53 |
| Cc1nn(C)c(C)c1C1CCCN1C(=O)c1ccc(C(N)=O)cn1 (configuration not stated) | -27.71 |
| CS(=O)(=O)CCS(=O)(=O)Cc1cc(Cl)c2c(c1)OCCCO2 | 72.05 |
| CC(C)c1nc(CS(=O)(=O)Cc2noc(C3CC3)n2)cs1 | 53.12 |
| CCc1nccn1C1CCCN(C(=O)c2cncnc2C)C1 (configuration not stated) | 4.41 |
| O=C(N1CCCO1)[C@@]12CCO[C@@H]1CCN(Cc1cccs1)C2 | 17.31 |
| CN1CC(=O)N(c2cccc(F)c2)CC12CCN(CCO)C2 (configuration not stated) | -15.88 |
| Cc1cc(C)nc(NC(C)Cc2cnccn2)n1 (configuration not stated) | 4.42 |
| CC(C)NC(=O)c1nc(Cn2c(C(F)F)nc3ccccc32)no1 | 51.42 |
| CC(CO)NS(=O)(=O)c1cccc(C(C)C)c1 (configuration not stated) | 60.13 |
| O=C(NCC1CCOC1)c1csc(Cc2ccccc2)n1 (configuration not stated) | 28.14 |

| SMILES | INHIBITION [%] |
| --- | --- |
| CCn1c(NCc2ccccn2)nc2c(C)nn(C)c2c1=O | 50.9 |
| CCN(CC1CCOCC1)C(=O)C1CC(=O)N(Cc2cccnc2)C1 (configuration not stated) | 10.83 |
| O=C(c1ccon1)N1CCCCC1c1nc2cc(F)ccc2[nH]1 (configuration not stated) | 14.79 |
| Cc1ccc2nc(C)c(C)c(C(=O)NCCCn3cnnc3)c2c1 | 10.78 |
| Fc1cc(CNCc2ccc3c(c2)CCO3)ccc1N1CCOCC1 | -10.05 |
| CN(C)C(=O)n1c(C(=O)NC(C)(C)CO)cc2c1c1ccccc1n2C | 50.35 |
| COCC1Cn2nnc(-c3cnn(C)c3)c2CN1Cc1cccs1 (configuration not stated) | -34.95 |
| O=C(NCc1nnc2n1CCC2)N1CCc2sccc2C1 | 15.67 |
| COc1ccc(Cl)cc1NC(=O)CCNc1ccc(C#N)cn1 | 9.27 |
| CCOc1ccccc1OC1CCN(C(=O)c2csnn2)CC1 | 19.71 |
| Cc1nn(C)c(C)c1C(=O)N1CCN(C(=O)CC2CCCCC2)CC1 | 43.44 |
| CN(CC(O)CO)C(=O)c1coc(COc2cccc(F)c2)n1 (configuration not stated) | -5.13 |
| O=C(NC1CC1)C1=CC2(CCN(CC3CC3)CC2)c2ccccc21 | 11.73 |
| O=C(c1ccoc1)N1CCC2(C1)CN(c1ncccn1)C2 | 25.43 |
| COc1cc2cc(C)c(SCCN3CCCCC3)nc2cc1OC | 11.74 |
| CCN1CC2(CC1=O)CN(C(=O)c1ccsc1)CCN(C(=O)N(C)C)C2 (configuration not stated) | 26.44 |
| Cc1noc(CCCC(=O)N2CCCCC2CNS(C)(=O)=O)n1 (configuration not stated) | 30.58 |
| COc1ccccc1CC(=O)N1CCN(Cc2ccco2)C[C@@H]1C | 4.19 |
| CC/C=C(/C)C(=O)NS(=O)(=O)c1ccc(C#N)cc1C(F)(F)F | 6.08 |
